# Results reported in PubChem BioAssay (NCATS).
# Inconclusive results are not listed. Entries that show only a call come without a potency. The source made the active and inactive calls. Calls come from the whole dose curve; as a rule, active = well fitted inhibition curve with a large enough effect; inconclusive = small, poorly fitted or top-dose-only effect; inactive = no such curve, though single readings can be large or run the other way.
# Molecular target: Cytochrome P450 3A4 (Homo sapiens) (UniProt P08684)
# Sequence (P08684 whole entry, looked up): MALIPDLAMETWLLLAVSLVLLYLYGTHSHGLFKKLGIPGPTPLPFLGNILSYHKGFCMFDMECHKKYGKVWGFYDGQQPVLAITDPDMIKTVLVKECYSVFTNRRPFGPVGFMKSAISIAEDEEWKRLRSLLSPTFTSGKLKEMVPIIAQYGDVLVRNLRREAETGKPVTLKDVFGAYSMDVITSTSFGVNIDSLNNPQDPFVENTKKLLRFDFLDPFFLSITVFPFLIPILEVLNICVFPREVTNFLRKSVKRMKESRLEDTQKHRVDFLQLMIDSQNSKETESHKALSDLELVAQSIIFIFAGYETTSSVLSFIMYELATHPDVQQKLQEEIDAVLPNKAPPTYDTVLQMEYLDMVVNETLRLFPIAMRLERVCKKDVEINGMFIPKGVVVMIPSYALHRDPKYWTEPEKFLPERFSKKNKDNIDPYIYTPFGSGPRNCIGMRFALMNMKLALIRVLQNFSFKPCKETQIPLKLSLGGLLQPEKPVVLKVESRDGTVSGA
# Test: qHTS Assay for Inhibitors and Substrates of Cytochrome P450 3A4 (AID 884); note: nearly all actives have a fitted effect of over 50% in size
# Conditions: recombinant CYP3A4, Luciferin-PPXE luminescence; series mostly up to 57.1 µM
# Method in brief: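 20 nM human CYP3A4 with 25 uM Luciferin-PPXE (at KM) in 200 mM KPO4, preincubated 10 min with compound; NADPH regeneration started a 60 min RT reaction. Luciferin detected by luminescence, normalized to 57 uM ketoconazole as full inhibition.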
# Potency is the fitted concentration of half-maximal effect.
row,Structure (SMILES),Potency
1,OC[C@H]1O[C@@H](OC[C@H]2O[C@@H](O)[C@H](O)[C@@H](O)[C@@H]2O)[C@H](O)[C@@H](O)[C@@H]1O,inactive
2,COc1ccc2c(=O)ccoc2c1,inactive
3,NC(Cc1cnc[nH]1)C(=O)Nc1ccc2ccccc2c1 (configuration not stated),2510 nM (active)
4,COc1ccc2cc1Oc1ccc(cc1)CC1c3cc(c(OC)cc3CCN1C)Oc1c(OC)c(OC)cc3c1C(C2)N(C)CC3 (configuration not stated),inactive
5,O=C(/C=C/c1ccc(O)cc1)c1cccs1,1260 nM (active)
6,CC(=O)OCC(=O)[C@@]1(O)CCC2C3CCC4=CC(=O)CC[C@]4(C)C3C(=O)C[C@]21C (some centres not stated),inactive
7,COc1c2ccoc2cc2oc(C)cc(=O)c12,3160 nM (active)
8,COC(=O)CC1C(C)(C)C(=O)C2CC3C4=CC(=O)OC(c5ccoc5)[C@]4(C)CCC3[C@@]1(C)C2=O (some centres not stated),7940 nM (active)
9,COc1cc2c(C)c3c4c(cc(OC)c(OC)c4c2cc1OC)CCN3C,15800 nM (active)
10,C[C@H]1[C@H]2CC[C@H]3C4CC=C5C[C@@H](N(C)C)CC[C@]5(C)C4CC[C@]23CN1C (some centres not stated),inactive
11,CC(=O)OC1CC2C(C)(C)C(=O)CC[C@]2(C)C2CC[C@]3(C)C(=CC(=O)OC3c3ccoc3)[C@]12C (some centres not stated),6310 nM (active)
12,O=C(O)C(S)[C@@H](S)C(=O)O (some centres not stated),inactive
13,COc1cc2ccc(=O)oc2c(OC)c1OC,inactive
14,NC(=O)c1ccc[n+]([C@@H]2OC(COP(=O)([O-])OP(=O)(O)OCC3OC(n4cnc5c(N)ncnc54)C(O)C3O)C(O)C2O)c1 (some centres not stated),inactive
15,CN(N=O)C(=O)N[C@H]1C(O)C(O)C(CO)O[C@@H]1O (some centres not stated),inactive
16,O=c1[nH]cnc2c1ncn2C1CC(O)C(CO)O1 (configuration not stated),inactive
17,COc1cc2c(C=O)c3c4c(cc(OC)c(OC)c4c2cc1OC)CCN3C,2000 nM (active)
18,COc1cc(OC)c2c(=O)c(-c3ccccc3)coc2c1,15800 nM (active)
19,CC1/C=C/C=C/C=C/C=C/C=C/C=C/C=C/C(OC2OC(C)C(O)C(N)C2O)CC2O[C@@](O)(CC(O)CC(O)C(O)CCC(O)CC(O)CC(=O)OC(C)[C@H](C)C1O)CC(O)C2C(=O)O (some centres not stated),inactive

row,Structure (SMILES),Potency
1,C=C1C(=O)OC2C[C@@]3(C)CCCC(C)C3=CC12 (some centres not stated),7940 nM (active)
2,O[N+]1=CC=CCC1=S.On1ccccc1=S.[Zn],inactive
3,COC(=O)C1OC(=O)C2OC23[C@]2(C)C(OC(C)=O)CC4C(C)(C)C(=O)CC[C@]4(C)C2CC[C@@]13C (some centres not stated),inactive
4,C=C1CCC2C(CC2(C)C)C(=O)CCC1O (configuration not stated),2000 nM (active)
5,CC(=O)OC1CC(OC(C)=O)[C@]2(C)C(CC(OC(C)=O)[C@@]3(C)C4=CC(=O)OC(c5ccoc5)[C@]4(C)CCC32)C1(C)C (some centres not stated),10000 nM (active)
6,COc1cccc2c1C(=O)CC(c1ccccc1)O2 (configuration not stated),inactive
7,C[N+]1(C)C2CCC1CC(OC(=O)C(O)c1ccccc1)C2 (configuration not stated),inactive
8,Nc1nc2c(c(=O)[nH]1)N=C(CNc1ccc(C(=O)NC(CCC(=O)O)C(=O)O)cc1)CN2 (configuration not stated),inactive
9,OC[C@H]1O[C@@H](n2cnc3c(NCc4ccccc4)ncnc32)[C@H](O)[C@@H]1O,inactive
10,CCC(=O)O[C@H]1C(O[C@@H]2C(C)[C@H](O[C@H]3C[C@@](C)(OC)C(O)C(C)O3)C(C)C(=O)OC(CC)[C@@](C)(O)C(O)[C@H](C)C(=O)C(C)C[C@]2(C)O)OC(C)CC1N(C)C (some centres not stated),631 nM (active)
11,CC1(C)C=Cc2c(cc3occ(-c4ccc5c(c4)OCO5)c(=O)c3c2O)O1,25100 nM (active)
12,O=c1cc(-c2ccc(O)cc2)oc2cccc(O)c12,794 nM (active)
13,c1ccc(-c2csc(-c3nc4ccccc4[nH]3)n2)cc1,1260 nM (active)
14,CC[C@H](/C=C/[C@@H](C)[C@H]1CC[C@H]2C3CC=C4C[C@@H](O)CC[C@]4(C)C3CC[C@]12C)C(C)C (some centres not stated),inactive
15,C=C1c2cccc(O)c2C(O)=C2C(=O)[C@]3(O)C(O)=C(C(N)=O)C(=O)C(N(C)C)C3C(O)C12 (some centres not stated),inactive
16,C[C@]12CCC(=O)C=C1CCC1C2C(O)C[C@]2(C)C1CC[C@]2(O)C(=O)COC(=O)CCC(=O)O (some centres not stated),inactive
17,Nc1nc2c(ncn2C2CC(O)C(CO)O2)c(=O)[nH]1 (configuration not stated),inactive
18,COc1c2ccoc2c(OC)c2oc(=O)ccc12,2000 nM (active)
